High-throughput results: PubChem, National Center for Advancing Translational Sciences (NCATS)
The list is not random: actives were taken first. Their share in the collection is about 0.45%.
EPAC1 ag: agonists of human EPAC1; O95398; Potency, µM (doses to about 154 µM), inactives show at the highest dose activation, actives largely listed as activators; EPAC1 agonist qHTS, biochemical assay; response scale: 100% = response to 6.5 mM cAMP; hit rate 0.073% among 360,000; further: nearly all actives have a fitted effect of over 60% in size
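Nucleotide exchange by EPAC1 (100 nM) on Rap1B–BODIPY-GDP (250 nM) in the presence of 50 uM GDP is tracked fluorescently at 480/540 nm over 30 min. Signals are normalized to a 6.5 mM cAMP control.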
USP1-UAF1 inh: blocks the human USP1/UAF1 deubiquitinase complex; Potency, µM (top dose mostly 57.1 µM), for inactives: at the highest dose activity change, negative = inhibition, hits mostly inhibitors; hit rate 0.23% among 390,000; recombinant USP1/UAF1, Ub-Rhodamine cleavage fluorescence; AID 743255; O94782; further: on the % scale 0 is the no-effect control and ±100 the full control effect; nearly all actives have a fitted effect of over 60% in size
Target sequence (O94782 whole entry, looked up): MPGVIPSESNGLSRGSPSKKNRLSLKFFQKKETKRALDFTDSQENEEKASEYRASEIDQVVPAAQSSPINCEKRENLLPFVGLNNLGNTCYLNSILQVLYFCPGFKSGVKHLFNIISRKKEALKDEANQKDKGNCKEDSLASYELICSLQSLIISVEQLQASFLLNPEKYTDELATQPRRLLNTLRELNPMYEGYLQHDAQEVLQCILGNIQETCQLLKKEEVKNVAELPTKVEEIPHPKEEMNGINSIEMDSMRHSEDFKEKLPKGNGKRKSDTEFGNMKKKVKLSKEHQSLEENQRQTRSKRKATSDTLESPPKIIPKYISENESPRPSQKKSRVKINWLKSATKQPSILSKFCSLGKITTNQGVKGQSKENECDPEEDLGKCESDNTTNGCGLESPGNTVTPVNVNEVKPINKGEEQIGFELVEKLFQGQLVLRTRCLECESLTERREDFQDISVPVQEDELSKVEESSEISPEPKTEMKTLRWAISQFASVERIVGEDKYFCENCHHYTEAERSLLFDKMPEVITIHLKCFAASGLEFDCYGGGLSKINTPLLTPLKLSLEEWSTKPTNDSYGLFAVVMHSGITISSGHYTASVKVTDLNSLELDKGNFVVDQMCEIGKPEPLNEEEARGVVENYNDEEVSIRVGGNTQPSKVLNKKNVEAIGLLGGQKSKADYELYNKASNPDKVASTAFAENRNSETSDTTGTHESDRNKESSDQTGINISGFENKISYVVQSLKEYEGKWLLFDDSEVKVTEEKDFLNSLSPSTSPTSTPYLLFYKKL
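Step one: compound is pinned into 1nM USP1/UAF1 in HEPES pH 7.8 buffer with TCEP. Step two: 15 min room-temperature incubation. Step three: Ub-Rho (150nM final) starts cleavage, tracked by fluorescence over six one-minute reads.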
EPAC2 ag: EPAC2 (human) agonism; EPAC2 activation, biochemical qHTS; response scale: 100% = 6.5 mM cAMP response; hit rate 0.079% among 360,000; Potency, µM (highest dose often 154 µM), for the others: top-dose activation, actives largely listed as activators; further: nearly all actives have a fitted effect of over 50% in size
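Fluorescence exchange assay: 100 nM EPAC2 with 250 nM RAP1B-BODIPY-GDP and 50 uM GDP; compounds tested as a concentration-titration series (qHTS). Loss of Rap1-bound BODIPY-GDP fluorescence read at 480/540 nm; data normalized to 6.5 mM cAMP.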
EPAC1 antag: antagonists of human EPAC1; Potency, µM (series often up to 115 µM), inactives show at the highest dose activity change, negative = inhibition, actives largely listed as inhibitors; EPAC1 GEF assay, Rap1b-BODIPY-GDP exchange fluorescence; hit rate 0.14% among 360,000; O95398;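 further: plate controls were vehicle for no effect and positive control for full effect; nearly all actives have a fitted effect of over 50% in size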
USP2a inh: inhibitors of human ubiquitin-specific protease USP2a. USP2 core, Ub-CHOP2 coupled fluorogenic reporter, 485/531. Potency, µM (highest dose often 38.3 µM), inactives show top-dose activity change, negative = inhibition, actives largely listed as inhibitors. hit rate 0.01% among 330,000. AID 463254;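 further: plate controls were DMSO wells for no effect and full inhibition by NEM control for full effect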
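Cell-free coupled assay: 10nM USP2 core preincubated 30min RT with compound in Tris-HCl pH 8.0/CaCl2/CHAPS buffer, then 25nM Ub-CHOP2 and 25nM reporter substrate; fluorescence (Ex 485/Em 531) read after 60min RT, normalized to NEM inhibition, concentration-response curves fitted.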
EPAC2 antag: antagonists of human EPAC2; AID 720708; Q8WZA2; EPAC2 GEF exchange of Rap1B-BODIPY-GDP, fluorescence; hit rate 0.18% among 360,000; Potency, µM (highest dose often 114 µM), without a hit: at the highest dose activity, negative = inhibition, most hits filed as inhibitors; further: on the % scale 0 is the no-effect control and ±100 the full control effect; nearly all actives have a fitted effect of over 45% in size
Numbers without * were called inactive. The call rests on the fitted dose curve; in most records, active means well fitted curve in the direction sought with a large enough effect; inconclusive means small, poorly fitted or top-dose-only effect, or another doubt; inactive means no such curve, though single readings can be large; an effect the other way counts as inactive or inconclusive. Potency means the concentration at half of the fitted maximal effect.

Results for Cc1cc2c(=Cc3ccc(N(C)C)cc3)c3ccccc3n2[n+]1C ?
EPAC1 ag: -1.9%; USP1-UAF1 inh: inconclusive; EPAC2 ag: -3.2%; EPAC1 antag: -18.6%; EPAC2 antag: -27.7%

Results for COc1cc2c(cc1OC)C(=O)C(c1ccc3c(c1)OCO3)CC2 (stereo not drawn) ?
EPAC1 ag: 0.6%; USP1-UAF1 inh: -8.2%; EPAC2 ag: -5.3%; EPAC1 antag: 15.1%; EPAC2 antag: -11.7%

Results for CC(C)Cn1c(N)c(C(=O)NCC2CCCO2)c2nc3ccccc3nc21 (stereo not drawn) ?
EPAC1 ag: 6.6%; USP1-UAF1 inh: -19.9%; EPAC2 ag: -2.2%; EPAC1 antag: 50.1µM*; USP2a inh: -1.5%; EPAC2 antag: -25.4%

How did Clc1ccc(-c2cc3ccccc3nc2N2CCOCC2)cc1 do in these assays?
EPAC1 ag: 9.1%; USP1-UAF1 inh: -12.9%; EPAC2 ag: 7.5%; EPAC1 antag: -27.5%; USP2a inh: 0.4%; EPAC2 antag: 56.2µM*

What do the screens show for `COc1cccc(C(=O)/C=C/c2ccc(OCC#N)c(OC)c2)c1`?
EPAC1 ag: 1.1%; USP1-UAF1 inh: -20.7%; EPAC2 ag: 12.9%; EPAC1 antag: 22.4µM*; USP2a inh: 0.1%; EPAC2 antag: -2.5%

What do the screens show for `N#C/C(=C/c1ccc(N2CCOCC2)o1)c1ccc(Cl)cc1`?
EPAC1 ag: 17.6%; USP1-UAF1 inh: 28.2µM*; EPAC2 ag: -88.3%; EPAC1 antag: 3.3%; USP2a inh: 0.3%; EPAC2 antag: 21.1%

How did O=S(=O)(NCCc1cn2ccsc2n1)c1ccc(Cl)cc1 do in these assays?
USP1-UAF1 inh: -18.9%

How did Cc1oc(-c2ccc(C(=O)NCc3ccccc3F)cc2)nc1COc1ccccc1 do in these assays?
USP1-UAF1 inh: -25.9%

Results for Oc1[nH]c2ccc(Br)cc2c1N=Nc1ccc(F)cc1 ?
EPAC1 ag: -129.4%; USP1-UAF1 inh: inconclusive; EPAC2 ag: -170.0%; EPAC1 antag: inconclusive; USP2a inh: 29.3%; EPAC2 antag: 70.8µM*

What do the screens show for `Cc1ccc(-n2c(O)c(C=Nc3ccccc3-c3n[nH]c(=S)[nH]c3=O)c3ccccc3c2=O)cc1C`?
EPAC1 ag: 7.7%; USP1-UAF1 inh: inconclusive; EPAC2 ag: 0.1%; EPAC1 antag: 50.1µM*; USP2a inh: -17.1%; EPAC2 antag: -22.0%

What do the screens show for `Cc1ccccc1NC1=C/C(=N\S(=O)(=O)c2cccs2)c2ccccc2C1=O`?
EPAC1 ag: 8.4%; USP1-UAF1 inh: 2.24µM*; EPAC2 ag: 9.2%; EPAC1 antag: -6.4%; USP2a inh: 0.4%; EPAC2 antag: -7.1%

What do the screens show for `Cc1noc(/C=C/c2ccc(-c3ccccc3Cl)o2)c1[N+](=O)[O-]`?
EPAC1 ag: -2.2%; USP1-UAF1 inh: inconclusive; EPAC2 ag: 100µM*; EPAC1 antag: 3.7%; USP2a inh: 5.2%; EPAC2 antag: 217.5%

What do the screens show for `O=Cc1ccc(-c2nc3ccccc3s2)o1`?
EPAC1 ag: 0.3%; USP1-UAF1 inh: -8.5%; EPAC2 ag: -2.6%; EPAC1 antag: -15.0%; USP2a inh: 5.5%; EPAC2 antag: 1.4%

What do the screens show for `O=C1NC(=S)S/C1=C\c1cc(Cl)ccc1Cl`?
EPAC1 ag: -6.6%; USP1-UAF1 inh: -15.5%; EPAC2 ag: -11.3%; EPAC1 antag: inconclusive; EPAC2 antag: 56.2µM*

How did COc1ccccc1N1CCN(c2ccc3c(c2)S(=O)(=O)c2cccc(C(=O)NCC4CC4)c2C3=O)CC1 do in these assays?
EPAC1 ag: -38.9%; USP1-UAF1 inh: -16.2%; EPAC2 ag: 16.5%; EPAC1 antag: 22.4µM*; EPAC2 antag: inconclusive

Results for COc1ccc(OC)c(C2CC(=O)c3c([nH]c(C(=O)OC4CCC(C)CC4)c3C)C2)c1 (stereo not drawn) ?
USP1-UAF1 inh: -10.3%

How did Cc1onc(-c2c(Cl)cccc2Cl)c1COC(=O)c1ccc([N+](=O)[O-])cc1 do in these assays?
EPAC1 ag: 7.9%; USP1-UAF1 inh: inconclusive; EPAC2 ag: -0.1%; EPAC1 antag: 10.2%; USP2a inh: 2.6%; EPAC2 antag: -9.1%

What do the screens show for `N#C/C(=C\c1ccc(N2CCOCC2)c([N+](=O)[O-])c1)c1nc2ccccc2[nH]1`?
EPAC1 ag: 11.2%; USP1-UAF1 inh: -0.2%; EPAC2 ag: 1.4%; EPAC1 antag: 11.4%; USP2a inh: 2.0%; EPAC2 antag: -10.8%

What do the screens show for `COc1cc2c(cc1OC)C(=O)C(Br)CC2` (stereo not drawn)?
EPAC1 ag: -7.3%; USP1-UAF1 inh: 14.1µM*; EPAC2 ag: 10.9%; EPAC1 antag: 44.7µM*; EPAC2 antag: 28.2µM*

Results for CCOC(=O)C(=C1Nc2ccccc2N1)n1c(-c2cccnc2)nc2ccccc21 ?
EPAC1 ag: -9.2%; EPAC2 ag: 14.7%; EPAC1 antag: -9.9%; EPAC2 antag: -1.1%

What do the screens show for `CC1(C)CC(NCCN2CCN(C3=CC(=C(C#N)C#N)CC(C)(C)C3)CC2)=CC(=C(C#N)C#N)C1`?
EPAC1 ag: -8.2%; USP1-UAF1 inh: -12.4%; EPAC2 ag: -0.8%; EPAC1 antag: 6.1%; USP2a inh: 2.9%; EPAC2 antag: 4.7%

Results for CCCCCNC(=O)C(c1cc2ccccc2o1)n1c(=O)c(-c2ccco2)nc2ccccc21 (stereo not drawn) ?
EPAC1 ag: -27.4%; EPAC2 ag: -18.4%; EPAC1 antag: 56.2µM*; EPAC2 antag: inconclusive

How did O=C(O)/C=C\C(=O)Nc1ccccc1C#Cc1ccc(Br)cc1 do in these assays?
EPAC1 ag: 13.8%; USP1-UAF1 inh: 2.5%; EPAC2 ag: 9.4%; EPAC1 antag: -3.1%; USP2a inh: 0.0%; EPAC2 antag: 10µM*

Results for CCN(CC)c1ccc(C(=O)O)cc1 ?
EPAC1 ag: -1.1%; USP1-UAF1 inh: 3.4%; EPAC2 ag: 0.2%; EPAC1 antag: inconclusive; USP2a inh: 0.3%; EPAC2 antag: -9.8%

Results for CCN(CC(=O)Nc1ccc(OC)cc1)CC(=O)Nc1cccc(S(=O)(=O)N2CCOCC2)c1 ?
EPAC1 ag: 1.1%; USP1-UAF1 inh: -26.0%; EPAC2 ag: 1.0%; EPAC1 antag: -2.1%; EPAC2 antag: -14.6%
